Source: PubChem (several laboratories)
NOD2 RIPK2 PPI = NOD2-RIPK2 binding disruptors in cells, primary screen, fluorescence, CHO cells, BLA complementation. CCF4 ratio. inhibition, % at 4.98 µM. 360,000 tested, 0.38% active. AID 624267, 2012; in the data active = inhibition above about 21%;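 note: 0% = vehicle only and 100% = reference blocker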
Target sequence (O43353 whole entry, looked up): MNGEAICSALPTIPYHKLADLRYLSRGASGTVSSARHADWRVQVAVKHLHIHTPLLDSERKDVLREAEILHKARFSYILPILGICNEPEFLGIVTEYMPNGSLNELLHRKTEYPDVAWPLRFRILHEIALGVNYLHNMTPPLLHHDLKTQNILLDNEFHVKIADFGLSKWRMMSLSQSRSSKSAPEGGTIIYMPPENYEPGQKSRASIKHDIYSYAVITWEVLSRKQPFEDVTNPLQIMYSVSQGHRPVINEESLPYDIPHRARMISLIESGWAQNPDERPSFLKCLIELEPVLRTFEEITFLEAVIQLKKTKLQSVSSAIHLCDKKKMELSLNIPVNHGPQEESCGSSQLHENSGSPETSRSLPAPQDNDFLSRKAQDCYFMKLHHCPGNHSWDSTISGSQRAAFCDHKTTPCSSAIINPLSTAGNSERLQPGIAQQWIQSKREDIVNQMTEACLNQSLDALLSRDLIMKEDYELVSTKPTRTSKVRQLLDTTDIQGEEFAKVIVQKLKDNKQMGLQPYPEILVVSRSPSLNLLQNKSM
ABHD5 PLIN5 PPI = ABHD5-PLIN5 interaction inhibitors, primary screen, cell lysate, split luciferase complementation, luminescence; Split G. princeps luciferase complementation, 4 h; inhibition, % at 4 µM; 360,000 tested, 0.78% active; AID 602281, 2012;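 active = inhibition above the mean inhibition across every tested compound plus 3 SD, cut at about 22% in these data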;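 note: 0% = DMSO only wells and the 100% control is not disclosed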
PRMT1 FP inh = PRMT1 methyltransferase inhibitors, primary screen, biochemical, fluorescence polarization; recombinant PRMT1, activity-based probe fluorescence polarization; inhibition, % at 2.79 µM; 370,000 tested, 1.3% active; Protein arginine N-methyltransferase 1 (Homo sapiens), Q99873; AID 652257, 2013;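 active = inhibition above about 21% made by adding two undisclosed values, limit read from the data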
TLR9-MyD88 block = inhibitors of TLR9-MyD88 association in cells, primary screen, cell-based, CHO, BLA complementation, fluorescence; AID 504734, 2011; Toll-like receptor 9 (Homo sapiens) + Myeloid differentiation primary response protein …; 340,000 tested, 0.21% active; inhibition, % at 4.98 µM; CCF4 FRET ratio;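 active = inhibition above the mean over all tested compounds plus 3 SD, cut at about 21% in these data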;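 note: 0% = DMSO only wells and 100% = clavulanate BLA inhibitor control wells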
Granule exo inh = LAMP-1 surface exposure blockers, TALL-104 cells – cell-based, flow cytometry, MLPCN library, primary screen; TALL-104 LAMP-1 surface exposure; cells stimulated with thapsigargin and PMA; inhibition, % at 10 µM; 360,000 tested, 0.66% active; AID 651702, 2012;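 active = inhibition above about 55%, limit read from the data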
TLR4-MyD88 BLA = inhibitors of TLR4-MyD88 association in cells, primary screen, cell-based, HeLa CL3-4, BLA complementation, FRET ratio; inhibition, % at 8.4 µM; HeLa CL3-4 TLR4/MyD88 BLA complementation; 200,000 tested, 0.18% active; in the data active = inhibition above about 25%;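 note: 0% = vehicle and 100% = reference inhibitor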
Active calls of the source: *; ? = inconclusive; nt = no result shown. In the library only some 2.6% were active in any assay of this set; here they are far more common.

SMILES	NOD2 RIPK2 PPI	ABHD5 PLIN5 PPI	PRMT1 FP inh	TLR9-MyD88 block	Granule exo inh	TLR4-MyD88 BLA
O=C(/C(=N/N=C/c1ccc(O)c(O)c1O)c1ccccc1)c1ccccc1	-6	-27	27*	7	11	-3
COc1ccc(C2CC(=O)C(c3ccc(C(N)=O)cc3)=CN2Cc2ccccc2)cc1 (configuration not stated)	nt	nt	4	nt	nt	nt
COC(=O)c1ccc(/C=C2\SC(=S)N(CCCC(=O)NCCCN3CCOCC3)C2=O)cc1	0	-7	12	-5	78*	nt
COc1ccc(C(=O)c2no[n+]([O-])c2C(=O)c2ccc(OC)cc2)cc1	10	-1	2	-3	103*	2
CCC1=C/C(=C/c2sc3ccccc3[n+]2CC)CC(C)(C)C1	nt	nt	37*	nt	nt	-2
COc1cccc(/C=N/Nc2ccccc2C(=O)O)c1O	-2	-12	2	-6	-2	nt
CCOC(=O)CN1CCCc2nc(C)c(C)cc21	nt	nt	15	nt	nt	nt
COC(=O)C1OC(OC2CC[C@]3(C)C(CC[C@@]4(C)[C@@H]3CC=C3[C@@H]5CC(C)(C)CC[C@]5(C(=O)OC5OC(CO)C(O)C(O)C5O)CC[C@]34C)C2(C)C)C(O)C(O)C1O[C@H]1OCC(O)C(O)C1O (some centres not stated)	-4	33*	nt	-4	-6	nt
CC(C)(C)C1C/C(=C/c2ccccn2)C(=O)/C(=C/c2ccccn2)C1 (configuration not stated)	27*	72*	nt	1	24	0
Cc1ccc(C(=O)c2ccccc2C(=O)OCC(=O)NCCc2ccc(Cl)cc2Cl)cc1	-4	6	-1	2	8	-1
CC(=O)Nc1ccc(S(=O)(=O)NCC2CCC(C(=O)NC(C)c3ccc4c(c3)OCCO4)CC2)cc1 (configuration not stated)	nt	nt	nt	nt	nt	11
COc1ccc(-n2c(-c3cc(-c4ccccc4)sc3N)n[nH]c2=S)cc1	2	-6	13	4	91*	nt
C#CCNC(=O)C[C@H]1C[C@@]2(C(=O)OC)C(=C[C@H](COCc3ccccc3)O[C@@H]2C)N(CCC2=CCCCC2)C1=O	nt	nt	-1	nt	nt	nt
C#CCOCCOCCOCCNc1nc(N2CCN(C(=O)CCCCCCCCCCNC(=O)[C@H]([C@@H](C)CC)n3cc(CCCCCN)nn3)CC2)nc(N2CCN(C(=O)CCCCCCCCCCNC(=O)[C@H]([C@@H](C)CC)n3cc(CCCCN=C(N)N)nn3)CC2)n1	69*	59*	nt	75*	0	nt
COc1cc2c(cc1OC)C(=O)N1[C@H]3c4ccccc4OC[C@@H]3[C@H](c3ccccc3)[C@]1(C)C(=O)N2	1	-2	-1	0	65*	nt
COC(=O)[C@]12C[C@H](CC(=O)NCc3ccc(OC)c(OC)c3)C(=O)N(Cc3ccccc3)C1=C[C@H](COCc1ccccc1)O[C@@H]2C	nt	nt	-1	nt	nt	nt
Cc1cccc(/C=C2/Sc3ccc(C(=O)NCCCN4CCOCC4)cc3NC2=O)c1	3	7	-5	-7	60*	nt
C[C@H](NC(=O)[C@@H]1CSC2c3ccccc3C(=O)N21)C(=O)NCCc1ccc(F)cc1 (some centres not stated)	11	-12	25*	7	-2	nt
O=C1/C(=C/c2ccccn2)COc2ccccc21	-10	8	-1	3	3	23
COc1ccc(OC(=O)COc2ccc(C)cc2)cc1	-14	0	4	-6	-2	3
COc1ccccc1/C=C/C=N/n1c(-c2ccc(C)cc2)n[nH]c1=S	8	-5	22*	0	1	-8
CCC1CCCCN1C(=O)n1ncc(C(O)(c2ccccc2)c2ccccc2)n1 (configuration not stated)	nt	nt	-5	nt	nt	nt
COC(=O)Cc1nnn2c1CC(OC)c1cc(Br)ccc1-2 (configuration not stated)	nt	nt	-3	nt	nt	nt
O=C(Nc1cccc(-c2cccc(Cl)c2)c1)C1CCN(Cc2nccs2)CC1	3	-2	-4	-1	9	nt
CCn1c(SCC(=O)N(C)CCC#N)nc2cc(S(=O)(=O)N3CCOCC3)ccc21	-18	23*	0	-3	-8	nt
SMILES	NOD2 RIPK2 PPI	ABHD5 PLIN5 PPI	PRMT1 FP inh	TLR9-MyD88 block	Granule exo inh	TLR4-MyD88 BLA
OCc1ccccc1N=c1ssnc1Cl	nt	nt	nt	nt	nt	13
O=C(O)c1cc(-c2ccco2)[nH]n1	4	5	14	6	2	-7
COC(=O)C1=C(C)NC(C)=C(C(=O)OC)C1c1cn(-c2ccccc2)nc1-c1ccco1	-3	10	31*	3	1	-7
Cc1nc([N+](=O)[O-])c(Br)n1Cc1ccccc1	-3	15	4	-2	-4	nt
Cn1nnnc1Sc1ncnc2scc(-c3ccc(C(F)(F)F)cc3)c12	13	15	0	10	-11	nt
CCN(CC)Cc1cc(Oc2ccc(O)c(CN(CC)CC)c2)ccc1O	-3	-4	nt	nt	3	nt
Cc1ccc(NC(=S)N(CCCN2CCCC2)Cc2cccn2Cc2ccc(Cl)cc2)cc1C	14	14	-4	4	81*	-10
COc1ccc2nc(Nc3sc4c(c3C(N)=O)CCCC4)sc2c1	0	-12	45*	-11	6	9
COCCN=C1NC(=O)C(CC(=O)Nc2cccc(Cl)c2C)S1 (configuration not stated)	-10	4	24*	nt	-1	1
C/C(=N\NC(=S)NCCc1ccccc1)c1ccc(Cl)cc1Cl	-19	-7	0	-7	88*	nt
COCCn1c(CCC(=O)O)ccc1-c1cccs1	6	7	4	-1	0	-4
O=C(O)c1ccc2c(c1)OCCCO2	-7	-2	0	-6	?	nt
COC(=O)/C(C#N)=C/c1c(N2CCN(c3cccc(Cl)c3)CC2)nc2c(C)cccn2c1=O	6	2	-5	3	-1	nt
CCCCNc1cc(=O)n(C)c(=O)n1C	-10	0	-2	12	3	5
CC(=O)Nc1ccc(C(=O)Nc2ccc(S(=O)(=O)N3CCOCC3)cc2)cc1	-2	4	3	-1	4	nt
C[C@]12CC[C@@H]3c4ccc(OC(=O)c5ccccc5)cc4CC[C@H]3[C@@H]1CC[C@@H]2O	1	1	0	1	60*	3
COc1ccc(-c2coc3cc(OC(C)=O)ccc3c2=S)cc1	-13	-18	22*	1	-9	nt
CN(C)CCCN(C(=O)/C=C/c1cccs1)c1nc2c(F)cccc2s1	1	17	9	-5	57*	-1
CCOc1cc(C=NN2CCN(Cc3ccc(C)cc3)CC2)ccc1O	nt	nt	5	nt	nt	nt
